Measured values reported in PubChem BioAssay (NCI).
The panel holds about 83,000 compounds, 20% with a hit somewhere; the sample as a whole holds those more often.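 48-hour exposure, single concentration, 96-well plates; percent growth endpoint where 0 means no net growth. Active: below 10.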 A number with no mark means an inactive call. Activity calls are given as the source filed them.

These compounds were tested on 786-0 renal (assay: NCI-60 one-dose screen, 48 h (100 = growth as untreated, 0 = no growth, -100 = all killed)). Details: 10 µM unless noted.

| Structure (SMILES) | growth |
| --- | --- |
| C=C1CCC2C3(C)COC(c4ccc(F)cc4)OC3CCC2(C)C1CC(O)C1=CCOC1=O (stereo not given) | 19.4% |
| NS(=O)(=O)c1ccc(N=Nc2c(O)n(CC(=O)Nc3ccccc3Cl)c3ccccc23)cc1 | 11.9% |
| Cc1ccccc1[C@H]1C(C(=O)c2ccc(Cl)cc2)C2(N[C@@H]1c1ccccc1)C(=O)Nc1ccc(Cl)cc12 (stereo not given in full) | -39.3% (active) |
| CCCCCCCCc1ccc(S(=O)(=O)Nc2ccc(CC)cc2C(=O)O)cc1 | 103% |
| CCC(C)(C)c1ccc(OCCCCN2CCN(c3ccncc3)CC2)cc1 | -56.4% (active) |
| COc1ccc(C(=O)/C=C/c2ccc(Oc3nc(Nc4ccc(F)cc4)nc(N(C)C)n3)c(OC)c2)cc1 | 57.3% |
| S=c1c2ccccc2nc2n1CCc1c-2[nH]c2ccccc12 | 46.9% |
| CCOC(=O)COc1c(OC)c(OC)cc2oc(-c3cccc(C(=O)Nc4ccc(Cl)cc4)c3)cc(=O)c12 | 49.5% |

Each compound was assayed on COLO 205 colon in the same assay as above. Details: 10 µM unless noted.

| Structure (SMILES) | growth |
| --- | --- |
| C/C(=N\N=C1/C(=O)Nc2ccc(Cl)cc21)c1ccc2c(c1)Nc1ccccc1S2 | -41.7% (active) |
| CCCSc1nc(NCCc2c[nH]c3ccccc23)c(C#N)c(-c2ccc(F)cc2)n1 | 44% |
| COc1cc(C2CC(c3cc(OC)c(OC)c(OC)c3)=NN2C(C)=O)ccc1OCc1ccccc1 (stereo not given) | 10.9% |
| Cc1cc2c(cc1Cl)C(=O)/C(=C/c1ccccc1)O2 | 32.7% |
| COc1ccc2[nH]cc(-c3nc(N)nnc3-c3cn(C)c4ncccc34)c2c1 | 44.5% |
| Cc1ccc(C(=O)CSc2nc3ccc(F)cc3c(=O)n2-c2ccc(Cl)cc2)cc1 | 69.9% |
| CCCCSc1nc(NCCc2c[nH]c3ccccc23)c(C#N)c(-c2ccccc2)n1 | 24.8% |
| Cn1cc(-c2nc(N)nnc2-c2c[nH]c3ccc(Br)cc23)c2cccnc21 | 44.5% |
| CN(C)CCOc1ccc(C(=O)C2[C@H](c3ccc(Cl)cc3)[C@@H](c3ccccc3)NC23C(=O)Nc2ccc(Br)cc23)cc1 (stereo not given in full) | -69% (active) |
| CN1CCN(/C(=N\c2sc(-c3ccccc3)nc2-c2ccccc2)c2ccccc2)CC1 | 42% |
| CCCSc1nc(NCCc2c[nH]c3ccccc23)c(C#N)c(-c2ccccc2)n1 | 62.8% |
| CCN(CC)c1ccnc(CNCCSC(c2ccccc2)(c2ccccc2)c2ccc(OC)cc2)c1 | -74% (active) |
| COc1cc2oc(-c3cccc(C(=O)Nc4cccc([N+](=O)[O-])c4)c3)cc(=O)c2c(OC)c1OC | 91% |
| O=C(COc1ccc(NC(=O)Nc2ccc(Cl)c(Cl)c2)cc1)N=Nc1c(O)[nH]c2ccc([N+](=O)[O-])cc12 | 14.3% |
| COc1cc(-c2nc3cc(Cl)c(Cl)cc3[nH]2)ccc1OCc1nnc(-c2cccs2)o1 | 81.9% |
| CCCCCCCCc1ccc(C(=O)Nc2ccc(C)cc2C(=O)O)cc1C | 114% |
| CCOP(=O)(OCCCl)c1nc(-c2ccc(C)cc2)oc1NCc1ccccc1 (stereo not given) | 83.5% |
| NS(=O)(=O)c1ccc(N=Nc2c(O)n(CC(=O)Nc3ccccc3)c3ccccc23)cc1 | 27.6% |
| CC1(C)CC[C@]2(C(=O)Nc3ccccc3)CC[C@]3(C)C(=CCC4[C@@]5(C)C[C@@H](O)[C@H](O)[C@@](C)(CO)C5CC[C@]43C)C2C1 (stereo not given in full) | 31.6% |
| COc1ccccc1C(=O)NN1C(=O)/C(=C/C2=Cc3ccccc3OC2)SC1=S | 119% |
| COc1ccc(NC(=O)[C@H](CO)NC(=O)OC(C)(C)C)cc1C(=O)Nc1cccc(C2CC(=O)c3c(cc(OC)c(OC)c3OC)O2)c1 (stereo not given in full) | 77.2% |
| COc1ccc(C2(SCCNCc3cc(N(C)C)ccn3)c3ccccc3C=Cc3ccccc32)cc1 | -29.8% (active) |
| COc1ccc2[nH]c(O)c(N=NC(=O)COc3ccc(NC(=O)Nc4ccccc4)cc3)c2c1 | 53.6% |
| COc1cc(/C=C/C(=O)c2ccc(C)cc2)ccc1Oc1nc(Nc2ccc(F)cc2)nc(N(C)C)n1 | 86.8% |
| CCN(CC)CCOc1ccc(Nc2ncc3cc(-c4ccc(O)c(C#N)c4)c(=O)n(C)c3n2)cc1 | 36.2% |
| CC(/C=C1\SC(=S)N(CCCC(=O)NC(CC(C)C)C(=O)O)C1=O)=C\c1ccccc1 (stereo not given) | 124% |
| COc1cc2c(c(OC)c1OC)C(=O)CC(c1cccc(NC(=O)c3cc(N)ccc3Cl)c1)O2 (stereo not given) | 86.2% |
